From PubChem BioAssay (NCI)
This is part of a sample that, as a whole, favours compounds with a hit. Of some 83,000 tested, about 20% had one in any assay.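 Percent growth is the endpoint: 0 to 100 indicates growth inhibition (40 means 60% inhibition), 0 means no net growth, and negative values indicate cell death.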 A number with no mark means an inactive call. The source made the active and inactive calls. How the source made its calls: active means growth percent below 10; inactive means the rest.

Legend:
Assay in all cases: NCI-60 one-dose screen, 48 h (100 = growth as untreated, 0 = no growth, -100 = all killed)
Settings in all cases: 10 µM unless noted
[1] = test system: HCT-15 colon
[2] = test system: HT29 colon
[3] = test system: SNB-75 CNS
[4] = test system: SNB-19 CNS
[5] = test system: U251 CNS
[6] = test system: PC-3 prostate
[7] = test system: SK-MEL-5 melanoma
[8] = test system: UACC-62 melanoma
[9] = test system: LOX IMVI melanoma
[10] = test system: SK-MEL-28 melanoma

Structure (SMILES)	growth [1]	growth [2]	growth [3]	growth [4]	growth [5]	growth [6]	growth [7]	growth [8]	growth [9]	growth [10]
O=Cc1ncc(-c2ccc(C(F)(F)F)cc2)c(NC2CCCCCC2)n1	-79% [100 µM] (active)	-80.8% [100 µM] (active)	-15.7% [100 µM] (active)	-47.6% [100 µM] (active)	-98.2% [100 µM] (active)	-81.7% [100 µM] (active)	5.66% [100 µM] (active)	-90.1% [100 µM] (active)	-73.4% [100 µM] (active)	-71.4% [100 µM] (active)
Nc1ccc2c(c1)Cc1cc(Cl)c(Cl)cc1-2	51.5%	93.1%	84%	46.2%	34.6%	68.5%	43.4%	63.4%	76.1%	78.6%
COc1cc(NC(=O)NCc2ccco2)ccc1-c1ccc(NC(=O)NCc2ccco2)cc1OC	48.7%	33.7%	65.3%	72.9%	12.4%	33.6%	30.6%	45.3%	45.4%	79.8%
COc1cc(/C=C2\SC(N3CCCCC3)=NC2=O)ccc1OCCCCCCOc1ccc(/C=C2\SC(N3CCCCC3)=NC2=O)cc1OC	25.5%	-13.8% (active)	18.8%	44%	-3.37% (active)	34%	10.3%	17.6%	-44.7% (active)	12.7%
Cn1cc(NC(=O)Nc2cc(C(=O)O)n(C)c2)cc1C(=O)O	113%	107%	103%	118%	100%	-76.4% (active)	93.6%	90%	98.1%	121%
CCCCCN(CCCCC)CCCNc1c2c(nc3ccc(Cl)cc13)CCCC2	32.5%	1.62% (active)	47.9%	60.8%	35%	41.7%	23.4%	51%	14%	71.2%
Oc1c(Cl)cc(Oc2cc(Cl)c(O)c(CN3CCOCC3)c2)cc1CN1CCOCC1	82.1%	105%	88.1%	86.2%	96.9%	81%	87.5%	66.8%	83.3%	126%
CC(=O)c1ccccc1NC(=O)C(C)(c1ccccc1)c1ccccc1	104%	91.1%	81.1%	97.1%	91.6%	66.8%	6.19% (active)	70.9%	81.8%	111%
CCOc1cc(/C=C/C(=O)CC(=O)/C=C/c2ccc(OC(=O)CNc3nc4ccc(OC)cc4s3)c(OCC)c2)ccc1OC(=O)CNc1nc2ccc(OC)cc2s1	43.4%	-50.8% (active)	34.1%	49%	15.7%	35.3%	30.1%	55.8%	6.98% (active)	39.5%
CC[C@@H](C)/C=C(C)/C=C/C(=O)c1c(O)c(-c2ccc(O)cc2)cn(OC2CC(=O)CCC(C)OC(=O)CC2O)c1=O (stereo not given in full)	26.8%	29.5%	18%	22.9%	11.1%	34%	-22.7% (active)	-13.1% (active)	2.2% (active)	34%
O=C(NCCCl)NCCN1c2nc3ccccc3cc2Sc2cc3ccccc3nc21	51.9%	36.2%	-5.93% (active)	63.9%	34.8%	25.3%	9.61% (active)	47.4%	49.7%	86.4%
C[C@H]1O[C@@H](O[C@H]2[C@@H](O)C[C@H](O[C@H]3[C@@H](O)C[C@H](O[C@H]4CC[C@]5(C)C6CC[C@]7(C)[C@@H](C8=CC(=O)OC8)CC[C@]7(O)C6CC[C@@H]5C4)O[C@@H]3C)O[C@@H]2C)C[C@H](O)[C@@H]1O (stereo not given in full)	-85.6% (active)	-89.8% (active)	-80.8% (active)	-100% (active)	-100% (active)	-24.1% (active)	-100% (active)	-82.4% (active)	-100% (active)	-51.5% (active)
O=c1sc2ncnc3ncn1c32	78%	56.2%	46.1%	97.4%	87.4%	75.8%	89.3%	56.8%	12.7%	99.6%
COc1ccc2c(c1)CC/C(=C\c1ccc(OCC(=O)Nc3nc4ccccc4s3)cc1)C2=O	102%	103%	95.2%	100%	81.4%	74.1%	91.6%	86%	-88.6% (active)	112%
Nc1nc2c(nnn2Cc2ccc(Cl)c(Cl)c2)c(=O)[nH]1	98.7%	100%	90.5%	95.1%	96.6%	79.3%	107%	73.9%	93.9%	111%
O=C1NC(=S)S/C1=C\c1cc(Br)ccc1O	97.8%	119%	97.8%	107%	99.9%	104%	92.6%	84.8%	100%	111%
CCN(CC)CCNCC(=O)Oc1ccc(/C=C/C(=O)CC(=O)/C=C/c2ccc(OC(=O)CNCCN(CC)CC)c(OC)c2)cc1OC	14.4%	-80.7% (active)	-8.49% (active)	22%	13.4%	14.4%	-13.7% (active)	15.4%	-66.5% (active)	14.5%
CC1c2ccccc2-c2ccccc2N1C (stereo not given)	102%	102%	105%	97.3%	99.2%	83.9%	107%	86.6%	94.6%	119%
O=C(CNc1ccc2c(c1)C(=O)c1ccccc1C2=O)Nc1ccc2c(c1)C(=O)c1ccccc1C2=O	-81.5% (active)	-54.5% (active)	-51.4% (active)	-29.9% (active)	-91.4% (active)	-24.3% (active)	-98.1% (active)	-93.3% (active)	-91.7% (active)	-75.1% (active)
c1ccc2nc(N/N=C3\CCCCC3C3CCCCC3)ccc2c1 (stereo not given)	33.5%	26.6%	70.2%	76%	41.6%	14%	39.7%	50.8%	23.4%	62.6%
C(=C1c2ccccc2-c2ccccc21)c1ccccn1	42.8%	17%	62.5%	73.6%	50.4%	78.1%	78.3%	52.9%	57.2%	81%
CCOC(=O)OCC(=O)[C@@]1(O)CC[C@H]2[C@@H]3CCC4=CC(=O)CC[C@]4(C)[C@H]3[C@@H](O)C[C@@]21C	105%	103%	119%	96.4%	103%	92%	98.2%	87.6%	89.8%	110%
Cc1cc(Cl)ccc1Nc1nc(C(F)(F)F)ccc1C(=O)N/N=C/c1ccc(Cl)cc1	5.02% (active)	3.44% (active)	-21.9% (active)	14.6%	2.95% (active)	-2.59% (active)	-13.8% (active)	-0.152% (active)	0.0613% (active)	20.9%
O=C(NC1CCS(=O)(=O)C1)c1ccc(C(=O)c2ccccc2)cc1 (stereo not given)	101%	106%	90.9%	97.9%	90.1%	101%	110%	95.6%	95.6%	89.2%
COc1ccc(-n2cnc3cc(C(=O)N4CCCCC4)ccc32)cc1	104%	102%	86.6%	94.3%	96.6%	94.6%	102%	101%	97.9%	99.1%
CN(C)c1ccc(-n2nc3ccccc3n2)cc1	108%	111%	108%	98.6%	95.5%	101%	75.2%	81.1%	93.8%	126%
COc1ccc2cc(-c3nc4ccccc4[nH]3)c(=O)oc2c1	94.2%	114%	126%	98.3%	93.5%	87.5%	94.8%	83.6%	80.4%	103%
